Entries with a potency or affinity are not part of this list. Active and inactive are the calls of the source.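 How the source made its calls: active means fitted half-maximal concentration for loss of cell signal no higher than twice the top valid tested concentration; inconclusive means flat curve at 30 to 70% inhibition, or poor fit; inactive means flat within 30%, signal rise, or potency above limit.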

This assay can be described thus: cytotoxicity toward MDA-MB-231 breast cancer cells – cell-based, CellTiter-Glo luminescence, cherry-pick, cytotoxicity control for RAD54 inhibitor project, dose response (AID 651692).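 Further: more negative values mean stronger loss of viable cell signal.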 The note with it: MDA-MB-231 viability, 24 h; series mostly up to 26 µM.
For the compound `CN(C)CCc1cc2c(c3c1ccc1ccccc13)OCO2`, the result was inactive.
Turning to `CC(C)OCC(O)CN1CCN(CCN2C(=O)c3cccc4cccc(c34)C2=O)CC1` (stereo not given), the compound was called inactive.
As to `CCOC(=O)c1c(C)n(C)c2ccc(OCC(O)CN3CCC(C)CC3)cc12` (stereo not given), the call was inactive.
For `OC1CCCN(Cc2c3ccccc3cc3ccccc23)C1` (stereo not given), the compound was classed as inactive.
As for `Cc1c(OCC(=O)NC2CC(C)(C)NC(C)(C)C2)ccc2c1oc(=O)c1ccccc12`, the entry is “inactive”; as for `Cn1c2ccccc2c(=O)c2cc(NCCCN3CCOCC3)ccc21`, “inactive”; as for `COc1ccc(-c2nc(C(=O)NCCCN3CCOCC3)cc3c2[nH]c2ccccc23)cc1OC`, “inactive”.
As for `N=c1c(C(=O)NCCN2CCOCC2)cc2c(=O)n3ccccc3nc2n1CCc1ccccc1`, the entry is “inactive”.
For the compound `COc1ncccc1-c1cc2nc(NCCCN(C)C)n(C)c(=O)c2s1`, the compound was classed as inactive.
For `CCOC(=O)c1c(CN2CCCCC2)n(C)c2cc(Br)c(OC)cc12`, the call was inactive.
As for `COc1cccc(-c2cc(NC=O)c3ncc(-c4cccc(C(=O)NCCN(C)C)c4)n3c2)c1`, the outcome was inactive.
As for `Cc1cccc(-c2nc(NCCCN(C)C)c3ccccc3n2)c1`, the entry is “inactive”; as for `CN(C)CCCNc1nc2cc(-c3ccc(C(=O)N4CCN(C)CC4)cc3)sc2c(=O)n1C`, “inactive”; as for `COc1ccccc1Nc1nc(NCCCN(C)C)nc(N)c1[N+](=O)[O-]`, “inactive”.
`Cc1c(CN(C)C)c2c(n1C)C(=O)c1ccc(Br)cc1-2`: the compound was called inactive.
As for `CN(C)CCCN(C(=O)CCOc1ccccc1)c1nc2ccc(F)cc2s1`, the entry is “inactive”; as for `C=CC(=O)Nc1ccc(N(C)c2ccnc(Nc3ccc(N4CCN(C)CC4)cc3)n2)cc1`, “inactive”.
As for `O=S(=O)(c1ccc(-c2nnc(SCc3ccccc3)o2)cc1)N1CCCC1`, the entry is “inactive”; as for `COc1ccc(-c2cc3nc(NCCCN(C)C)n(C)c(=O)c3s2)cc1OC`, “inactive”.
Next, `CCOC(=O)c1cnc2c(C)cc(C)cc2c1NCCCN1CCOCC1`: “inactive”.
